# Experimental data: PubChem BioAssay AID463173 (ICCB-Longwood Screening Facility, Harvard Medical School, 2010)
# About 4,300 (8.3%) of roughly 52,000 compounds were called active. What follows is part of a selection rich in actives, with near analogues and random picks from the rest. Values without a mark were called inactive. Cut-off read from the data, not from the text of the source: active = survival mostly below about 52% (no sharp cut-off); inactive = mostly above about 56%.
# System: DeltatarO mutant
# Assay: growth inhibition of S. aureus wild type versus tarO mutant, primary screen, teichoic acid synthesis inhibitors, RN4220, OD600 (AID 463173)
# Conditions: OD600, 18 h, active compounds read low, screened at 18.75 µg/mL (by protocol)
row,Compound,survival
1,COc1cccc(/C=N/c2nc3ccccc3n2C)c1O,122%
2,O=C(Nc1cccc(Cl)c1)C1CCCN(c2ncnc3c2nc2n3CCCCC2)C1 (stereo not drawn),17% (active)
3,CCCSc1ncc(Cl)c(C(=O)N(Cc2ccc(Cl)cc2)Cc2ccco2)n1,39% (active)
4,Cc1nn(CCCC(=O)NCc2ccc(F)cc2)c(=O)c2c1sc1ccccc12,85%
5,Cc1oc(-c2cccc(Cl)c2)nc1CS(=O)(=O)CC(=O)NC(C)CCc1ccccc1 (stereo not drawn),32% (active)
6,COCC(=O)Nc1c(C(=O)Nc2ccc(C)cc2)oc2ccccc12,86%
7,Cc1ccnc(NCc2cccc3ccccc23)c1,93%
8,Cc1cccc(N2CCN(C(=O)Cn3ncc4c3-c3cc(C)ccc3OC4)CC2C)c1 (stereo not drawn),47% (active)
9,Cc1cccc(NC(=O)CSc2nc3c(c(=O)[nH]2)CN(Cc2ccc4c(c2)OCO4)CC3)c1C,78%
10,O=S(=O)(Nc1nc2n(n1)C(c1ccc(F)cc1)C=C(c1ccc(Cl)cc1)N2)c1ccccc1 (stereo not drawn),42% (active)
11,CC(C(=O)O)N1CCCC1 (stereo not drawn),94%
12,O=C(OCc1cc(=O)n2nc(-c3cccs3)sc2n1)c1ccccc1,65%
13,Cc1cccc(-n2cc(-c3ccccc3)c3c(NC(C)C)ncnc32)c1,107%
14,COc1ccc(Nc2nc(-c3ccccc3)c3cc(Br)ccc3n2)cc1,23% (active)
15,Cc1cc(C)c(C#N)c(SCC(=O)Nc2sc3c(c2C#N)CCC(C(C)(C)C)C3)n1 (stereo not drawn),75%
16,CCOC(=O)c1[nH]c2ccccc2c1NC(=O)c1ccc(OCC)cc1,75%
17,O=C(Nc1nnc(S(=O)(=O)N2CCCc3ccccc32)s1)c1cccc(F)c1,7% (active)
18,CCCCOC(=O)c1ccc(NC(=O)/C(C#N)=C/c2ccc(-c3ccccc3)o2)cc1,32% (active)
19,Cc1ccc(CSc2ncc(Cl)c(C(=O)Nc3sc4c(c3C(N)=O)CCCC4)n2)cc1,105%
20,Cc1ccc(NC(=O)CSc2nc(=O)n(Cc3ccncc3)c3c2CCC3)cc1Cl,80%
21,COc1ccc2sc(N(Cc3cccnc3)C(=O)c3ccco3)nc2c1,-2% (active)
22,COc1ccc(-n2ccn(Cc3ccccc3Cl)c(=O)c2=O)cc1OC,61%

row,Compound,survival
1,CCn1cc(C(=O)NCCCOC)c(=O)c2cc(S(=O)(=O)N3CCCC3)ccc21,92%
2,CCOC(=O)c1[nH]c(C)c(CCC(=O)NCc2ccc(OC(C)C)cc2)c1C,80%
3,CCOc1cccc(C(=O)N2CCC(c3nc4ccccc4s3)CC2)c1,75%
4,Cc1ccc(S(=O)(=O)NCC(c2ccc(N(C)C)cc2)N2CCOCC2)cc1 (stereo not drawn),57%
5,CCOC(=O)c1c(NC(=O)c2cc(CC(C)C)on2)sc(C(C)=O)c1C,54% (active)
6,CCOc1ccccc1NC(=O)C1=C(C)Nc2ncnn2C1c1ccccn1 (stereo not drawn),25% (active)
7,CCn1cc(S(=O)(=O)c2cccc(C)c2)c(=O)c2cc(F)c(N3CCN(c4ccccc4)CC3)cc21,84%
8,CCCCNc1oc(-c2ccc(COc3ccccc3C)o2)nc1C#N,112%
9,CCCc1cc(N2CCN(c3cccc(C)c3C)CC2)n2cnnc2n1,52%
10,Cc1ccc(Nc2cc(-c3ccccc3)nc(C)n2)cc1,24% (active)
11,COc1cccc(OCc2nc3ccccc3n2C)c1,57%
12,CCn1c2c(c(=O)n3ncc(C(=O)Nc4ccc(Cl)cc4C)c13)CN(Cc1ccc(OC)cc1)CC2,87%
13,Cc1oc2ccc(O)c(CN(C)Cc3ccccc3)c2c1C(=O)Nc1cccc(C(F)(F)F)c1,6% (active)
14,CCCOc1ccc(NC(=O)CC2C(=O)N(c3ccc(C)cc3)C(=O)N2C2CCCC2)cc1 (stereo not drawn),67%
15,Cc1cccc(NC(=O)C(Cc2ccccc2)n2cccc2)c1C (stereo not drawn),75%
16,CC1=C(C(=O)Nc2ccccc2C)C(c2ccccn2)n2ncnc2N1 (stereo not drawn),94%
17,COc1ccc(-c2cc(C(F)(F)F)n3nc(C(=O)Nc4cccc(C(F)(F)F)c4)c(Br)c3n2)cc1,73%
18,Cc1cccc(NC2=NCC(=O)N2Cc2ccccc2)c1,89%
19,COc1ccc(-c2cc3ccc(O)c(CN4CCC(C)CC4)c3oc2=O)cc1OC,52% (active)
20,COc1ccc(CN(Cc2ccco2)c2cnc(S(C)(=O)=O)nc2C(=O)Nc2ccc(C)c(Cl)c2)cc1,47%
21,Cc1ccc(S(=O)(=O)N2CCc3cc(C(=O)Nc4c(F)cccc4F)ccc32)cc1,64%
22,Cc1ccc(-c2cn3c(n2)sc2cc(C(=O)NC4CCCCCC4)ccc23)cc1,94%

row,Compound,survival
1,CCNc1sc(S(C)(=O)=O)nc1S(=O)(=O)c1ccc(C)cc1,125%
2,CCOc1cccc(CC(=O)N2CCc3c([nH]c4ccccc34)C2c2ccc(SC)cc2)c1OCC (stereo not drawn),107%
3,CCOc1ccc2c(c1)c(=O)c(S(=O)(=O)c1ccc(C)cc1)cn2Cc1ccccc1Cl,82%
4,Cn1nnnc1SCC(=O)N1CCCc2ccccc21,81%
5,O=C(Nc1ccc(Br)cc1)C1CCCN1S(=O)(=O)c1ccc(F)cc1 (stereo not drawn),66%
6,COc1ccc(C(=O)Nc2nnc(S(=O)(=O)N(C)c3ccc(Cl)cc3)s2)cc1OC,83%
7,CN1CCc2c(sc(NC(=O)CSc3ccccc3)c2-c2nc3ccccc3s2)C1,73%
8,COc1cc(NC(=O)C(CC(C)C)N2Cc3ccccc3C2=O)cc(OC)c1 (stereo not drawn),108%
9,Cc1cccc(N(CC(=O)NCCSCc2ccc(Cl)cc2)S(C)(=O)=O)c1C,33% (active)
10,Cc1ccc(C)c(NC(=O)c2cnn(-c3cccc(F)c3)c2C2CCN(C(=O)OC(C)(C)C)CC2)c1,122%
11,Cc1ccc2c(c1)cc1c(=O)n(Cc3cccc(Cl)c3)nc(C)n12,89%
12,CCCC(=O)Nc1nc2ccc(S(C)(=O)=O)cc2s1,93%
13,CN(C)c1ccc(C(CNS(=O)(=O)c2ccccc2)N2CCc3ccccc32)cc1 (stereo not drawn),99%
14,O=C(Cc1ccccc1)Nc1c(C(=O)Nc2ccccc2F)oc2ccccc12,83%
15,Cc1ccc(CC(=O)NCc2nc(-c3cccc(C)c3)no2)cc1,69%
16,CCC(=O)N1CCc2cc(Br)cc(S(=O)(=O)N3CCCC(C(=O)NCc4ccccc4)C3)c21 (stereo not drawn),107%
17,CC1=C(C(=O)NCc2ccccc2C)C2(CCCCCC2)OC1=O,78%
18,Cc1ccc(Cn2c(CNC(=O)Cc3cccc([N+](=O)[O-])c3)nc3cccnc32)cc1,70%
19,O=c1c2c3c(sc2nc(NCCO)n1-c1ccccc1)CCCC3,92%
20,COc1cccc(-c2nc3c(c(SCC(=O)Nc4cc(C)ccc4C)n2)Cc2c(CO)cnc(C)c2O3)c1,77%
21,CCOc1ccc(NC(=O)CCNS(=O)(=O)c2cccs2)cc1,51%
22,CCOC(=O)c1c(S(=O)(=O)N2CCCC(C(=O)Nc3cc(C)ccc3OC)C2)c(C)n(C)c1C (stereo not drawn),75%

row,Compound,survival
1,Cc1c(CNC2CCCCC2)c(C(=O)O)c(C)n1Cc1ccccc1F,88%
2,COc1ccccc1N1CCN(c2ncnc3c2c(-c2ccccc2)cn3-c2cccc(C)c2)CC1,70%
3,CCOc1ccc(CCNC(=O)c2cccc(-n3c(C)nc4cccnc43)c2C)cc1,79%
4,Cc1cc(C)c2c(=O)cc(CSCC(=O)Nc3ccccc3Cl)[nH]c2c1,90%
5,Cc1ccn2c(NC(=O)c3cccc(Cl)c3)c(-c3ccccc3)nc2c1,65%
6,CCN(CC)CCCNC(=O)C1CCN(S(C)(=O)=O)CC1,85%
7,Cc1c(NC(=O)c2cccc3c(Cl)cccc23)cccc1-c1nc2ccccc2o1,63%
8,COc1cc2ccccc2cc1C(=O)Nc1ccc2oc(-c3cccc(C)c3)nc2c1,25% (active)
9,O=C(c1ccc2c(Cl)c3c(nc2c1)CCCC3)N1CCN(c2cccc(C(F)(F)F)c2)CC1,64%
10,CCc1ccccc1NC(=O)CC(c1ccc(F)cc1)N1Cc2ccccc2C1=O (stereo not drawn),117%
11,Cc1cccc(C(=O)NC2=NC(c3ccc(Cl)cc3)CC(=O)N2)c1 (stereo not drawn),88%
12,COc1ccc(CCN2C(=O)c3[nH]nc(-c4ccccc4O)c3C2c2ccc(OC)cc2)cc1 (stereo not drawn),29% (active)
13,CC(C)(C)c1nnc(NC(=O)CS(=O)(=O)Cc2ccccc2)s1,95%
14,Cc1[nH]c2ccccc2c1C1(O)C(=O)N(Cc2ccccc2Cl)c2ccccc21 (stereo not drawn),51%
15,CCN(CCCNC(=O)c1cc2c(=O)n(CC)c3ccccc3c2s1)c1ccccc1,47% (active)
16,CCNC(=O)CCSc1nnc(-c2ccc(O)cc2)o1,95%
17,COc1ccccc1NC(=O)C1CCCN(c2nnc(C)c3c(C)n(-c4ccccc4)nc23)C1 (stereo not drawn),84%
18,Cc1cc(C)c(NC(=O)c2oc3c(c2C)-c2[nH]ncc2CC3)c(C)c1,67%
19,CN(C)c1ccc(-c2nc(-c3ccco3)no2)cc1[N+](=O)[O-],52%
20,Cc1nnc(N(C)C(=O)CNC(=O)c2ccccc2)s1,75%
21,CCOC(=O)c1c(C)oc2ncnc(Nc3ccc(OCC)cc3)c12,89%
22,COc1ccc2[nH]c(=O)c(CN(C(=O)Nc3ccccc3)C3CCCC3)cc2c1,78%
